# TDP1 cell noCPT – qHTS for Inhibitors of human tyrosyl-DNA phosphodiesterase 1 (TDP1): qHTS in cells in absence of CPT; DT40 Tdp1-/- hTDP1 cells, no CPT, ATP luminescence, 48 h; Potency, µM (series often up to 46.2 µM), for the others: at the top dose activity change, negative = growth inhibition, hits mostly inhibitors; actives 15% (n = 420,000); AID 686978, 2013; further: potency means the concentration at half of the fitted maximal effect; on the % scale 0 is the no-effect control and ±100 the full control effect; nearly all actives have a fitted effect of over 55% in size
#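 Readout: luminescence from CellTiter-Glo after 30 min in the dark at RT. Cells: DT40 Tdp1-/- with stable hTDP1, 400/well. Exposure: compounds alone, ≥48 hr, 37 °C.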
# TDP1 cell CPT – qHTS for Inhibitors of human tyrosyl-DNA phosphodiesterase 1 (TDP1): qHTS in cells in presence of CPT; actives 12% (n = 420,000); AID 686979, 2013; chicken DT40 Tdp1-/-;hTDP1 cells + 20 nM CPT, ATP luminescence, 48 h; Potency, µM (series often up to 46.2 µM), inactives show at the highest dose activity change, negative = growth inhibition, hits mostly inhibitors; further: potency means the concentration at half of the fitted maximal effect; on the % scale 0 is the no-effect control and ±100 the full control effect; nearly all actives have a fitted effect of over 55% in size
#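 Chicken DT40 Tdp1-/- cells stably complemented with human TDP1 were seeded at 400 cells/well in medium containing 20 nM camptothecin, exposed to pin-transferred compounds, and grown at 37 °C for at least 48 hr. Viability was read as ATP luminescence.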
# TGFb inhibitor – qHTS for Inhibitors of TGF-b; HepG2 CAGA-GFP TGF-b/SMAD3 reporter, GFP fluorescence, 18 h; TGF-beta stimulated, 500 pg/mL final; actives 1.2% (n = 410,000); Potency, µM (highest dose often 46.1 µM), inactives show at the top dose activity, negative = inhibition, actives largely listed as inhibitors; AID 588855, 2011; further: potency means the concentration at half of the fitted maximal effect; on the % scale 0 is the no-effect control and ±100 the full control effect; nearly all actives have a fitted effect of over 65% in size
#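 Read-out: total well GFP (ex488/em500-530) summed from mean per-cell fluorescence. Cells: HEPG2 CAGA-GFP, 1% FBS DMEM, 18 h at 37 degrees C with 500 pg/mL final TGF-beta. Unstimulated wells served as the full-inhibition control; stimulated DMSO wells = 0%.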
# IL-1B inflam inh – qHTS for Inhibitors of Inflammasome Signaling: IL-1-beta AlphaLISA Primary Screen; activity change, % at 57.5 µM; THP-1 LPS/ATP IL-1B secretion, AlphaLISA, 16 h; active compounds read low; actives 4.7% (n = 360,000); in the data active means activity change below about -50%; inconclusive means mostly about -30% to -49%; further: on the % scale 0 is the no-effect control and ±100 the full control effect
#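 THP-1 cells pretreated 1 hr with compounds (up to 57.5 uM final), then stimulated with LPS (250 ng/mL final) plus ATP (1.25 mM final); secreted IL-1B measured by AlphaLISA after 16 hr, decreased signal indicating inhibition.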
# HepG2 tox – qHTS for Inhibitors of TGF-b: Cytotox Counterscreen; HepG2 CAGA-GFP viability, ATP luminescence, 18 h; Potency, µM (series often up to 46.1 µM), for the others: top-dose activity change, negative = cytotoxicity, usual class: cytotoxic; actives 0.76% (n = 410,000); AID 588856, 2011; further: potency means the concentration at half of the fitted maximal effect
#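 HepG2 CAGA-GFP cells (1000/well, DMEM with 1% FBS) received compound, then TGF-beta at 500 pg/mL final, and were incubated 18 hours at 37 degrees C. Viability was read by CellTiter-Glo luminescence. Media-only wells were set as complete cell-killing and DMSO as no toxicity.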
# TDP1 inh – qHTS Assay for Inhibitors of Tyrosyl-DNA Phosphodiesterase (TDP1). Tyrosyl-DNA phosphodiesterase 1 (Homo sapiens), Q9NUW8. recombinant TDP1, AlphaScreen DNA substrate cleavage. Potency, µM (doses to about 130 µM), for the others: at the highest dose activity change, negative = inhibition, most hits filed as inhibitors. actives 0.28% (n = 350,000). AID 485290, 2010; further: potency means the concentration at half of the fitted maximal effect; on the % scale 0 is the no-effect control and ±100 the full control effect; nearly all actives have a fitted effect of over 40% in size
# Target sequence (Q9NUW8 whole entry, looked up): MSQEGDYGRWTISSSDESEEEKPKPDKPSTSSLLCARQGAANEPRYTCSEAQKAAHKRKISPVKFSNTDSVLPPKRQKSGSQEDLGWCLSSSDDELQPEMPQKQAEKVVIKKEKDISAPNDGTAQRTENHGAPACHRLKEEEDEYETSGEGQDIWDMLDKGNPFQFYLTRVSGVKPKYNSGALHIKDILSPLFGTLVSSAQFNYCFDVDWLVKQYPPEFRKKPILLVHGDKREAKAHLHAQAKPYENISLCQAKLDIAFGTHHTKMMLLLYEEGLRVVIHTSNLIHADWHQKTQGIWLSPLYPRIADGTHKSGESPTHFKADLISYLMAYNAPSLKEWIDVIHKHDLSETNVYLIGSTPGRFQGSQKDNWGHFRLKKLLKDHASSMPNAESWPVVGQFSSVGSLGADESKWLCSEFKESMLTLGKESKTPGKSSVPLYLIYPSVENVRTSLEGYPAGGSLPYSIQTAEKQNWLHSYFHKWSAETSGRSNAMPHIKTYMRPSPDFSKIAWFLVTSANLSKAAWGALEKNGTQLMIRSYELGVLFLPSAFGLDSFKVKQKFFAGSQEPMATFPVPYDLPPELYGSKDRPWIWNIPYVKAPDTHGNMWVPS
#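 Here, a 5' biotin and 3' phosphotyrosine-FITC DNA oligonucleotide reports Tdp1 activity: intact substrate bridges AlphaScreen beads, while cleavage leaves a 3' phosphate and drops signal. All incubations at room temperature.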
# Active calls of the source: *; i = inactive; ? = inconclusive; . = no result shown; ! = a repeat was not active; [ ] = dose if it differs, or a comment. Hits are enriched below; roughly 18% of the tested compounds scored in any of these assays. Unless noted, the call rests on the fitted dose curve; in most records, active means well fitted curve in the direction sought with a large enough effect; inconclusive means small, poorly fitted or top-dose-only effect, or another doubt; inactive means no such curve, though single readings can be large; an effect the other way counts as inactive or inconclusive.
SMILES,TDP1 cell noCPT,TDP1 cell CPT,TGFb inhibitor,IL-1B inflam inh,HepG2 tox,TDP1 inh
CN1/C(=C\C(=O)Nc2ccc(Br)cc2)C(C)(C)c2ccccc21,-9%,?,?,-2,-18%,5%
CN(C)c1ccc(/C=C/c2ccnc3c([N+](=O)[O-])cccc23)cc1,?,?,-2%,.,-40%,.
CCC(=O)Nc1cc(C)c(O)c(-c2nc3ncccc3o2)c1,?,-29%,-6%,.,4%,0%
CCOc1ccc(CCNC(=O)c2ccc3nc(N4CCOCC4)sc3c2)cc1OCC,?,?,-3%,23,0%,-1%
Cc1cccc(/C=C2/S/C(=N/N=C3\CC4CCC3(C)C4(C)C)NC2=O)c1 (configuration not stated),21µM*,?,?,?,-94%,10%
CN(C)c1ccc(C(=O)NNC(=O)C23CC4CC(CC(C4)C2)C3)cc1,?,0%,12%,-17,-2%,1%
OCCN1CCN(CCCN2c3ccccc3C=Cc3ccccc32)CC1,6µM*,8.4µM*,.,.,.,13%
CC(C)(C)n1cnc2cc(NCc3cccs3)ccc21,-17%,?,0%,-59*,0%,8%
N#CCCn1c(=O)cnc2cnc(N3CCNCC3)nc21,-6%,11%,.,.,.,.
COc1ccc(CNCCC(c2ccc(OC(C)C)cc2)C(C)C)cc1OC (configuration not stated),16µM*,?,?,-98*,16µM*,2%
CCOc1ccc(C2Nc3c(C)cccc3-c3cc(C)nn32)cc1 (configuration not stated),?,21µM*,?,.,-20%,0%
CC(=O)Nc1cccc(C(=O)/C=C/c2ccc(Br)cc2)c1,4.6µM*,3.3µM*,?,-107*,-38%,0%
CON(C)C(=O)CC(CN(Cc1ccccc1)C(=O)OC(C)(C)C)c1ccc(Cl)cc1 (configuration not stated),?,23µM*,?,-61*,-44%,-3%
COC(=O)c1nnc(C(=O)NCc2ccccc2)c2[nH]c3ccccc3c12,.,.,.,.,.,9%
COc1ccc(CCNC(=O)C(C(=O)c2ccccc2)n2ccccc2=O)cc1OC (configuration not stated),5.8µM*,-20%,11%,-2,3%,5%
O=[N+]([O-])c1ccc(O)c(/C=N\N=C2c3ccccc3-c3ccccc32)c1,12µM*,23µM*,2.8µM*,-23,-38%,5%
Cc1[nH]c2ccccc2c1[C@H]1[C@@H](CC#N)C1(C)C,?,?,-12%,7,-27%,9%
COc1ccc(C(C(=O)NC2CCCC2)N(C(=O)c2ccoc2C)c2ccccc2)cc1 (configuration not stated),?,?,-16%,-3,-19%,0%
Cc1ccc2c(c1)C(=O)N1[C@H]3c4cc(C)ccc4OC[C@@H]3[C@H](c3ccccc3)[C@]1(C)C(=O)N2,13µM*,12µM*,-9%,-53*,-6%,2%
Cc1ccc(S(=O)(=O)N[C@H]2COC(=O)C/C=C\[C@@H](C)[C@H](NS(=O)(=O)c3ccc(C)cc3)COC(=O)C/C=C\[C@H]2C)cc1,.,.,.,.,.,6%[21 µM]
COc1ccc(-c2nc3c(c4c2C[C@H](c2ccccc2)OC4)CN(C(=O)Nc2cccc(C#N)c2)CC3)c(C)c1,.,.,.,.,.,12%[12.3 µM]
CCOc1cccc2sc(=NC(=O)c3ccc(S(=O)(=O)N4CCOCC4)cc3)n(C)c12,21µM*!,15µM*!,-3%,18,-6%,2%
COCc1cccc(-c2csc(C(C)(NC(C)=O)c3ccccc3)n2)c1 (configuration not stated),18µM*,23µM*,6%,-9,-4%,.
Cc1ccc(NC(=O)c2ccc(S(=O)(=O)N3CCCCCC3)cc2)nc1,?,-28%,-26%,-30,8%,-3%
CCOC(=O)c1ccc(-c2c(-c3ccc4c(c3)OCO4)noc2C)cc1F,?,16µM*,-5%,20,0%,.
SMILES,TDP1 cell noCPT,TDP1 cell CPT,TGFb inhibitor,IL-1B inflam inh,HepG2 tox,TDP1 inh
COc1cc(C)c(Cl)cc1S(=O)(=O)NCc1ccccn1,10%,-10%,6%,-17,-5%,.
CCOC(=O)c1ccc(NC(=O)Cc2noc3ccc(C)cc23)cc1,?,21µM*,?,.,-13%,5%
COc1c(F)c(F)c(C(=O)Nc2ccccc2N2CCN(C(=O)C(C)C)CC2)c(F)c1F,?,-6%,19%,-1,-48%,0%
COC(=O)c1c(C)[nH]c(O)c1C=Nc1ccc(Oc2ccccc2)cc1,?,-24%,-2%,-15,7%,-15%
COc1ccccc1CNc1cc(-c2cccc(C#N)c2)ncn1,-17%,-21%,.,.,.,.
CCOc1ccc(CN(C)C(C)C(=O)NCc2ccccc2)cc1 (configuration not stated),?,?,-1%,11,-13%,.
CC(=O)C1=C(C)Nc2ncnn2C1c1ccccc1 (configuration not stated),13%,-3%,0%,-2,-6%,.
CCC(C)NC(=O)Cn1c(=O)c2cccn2c2ccc(F)cc21 (configuration not stated),-7%,-12%,3%,.,6%,-4%
CCc1cccc(C)c1NC(=O)C(CC)Sc1nncn2c1cc1occc12 (configuration not stated),21µM*,21µM*,?,.,-31%,-5%
Cc1ccc(Cl)cc1Nc1nc(-c2sc(NC(=O)c3ccccc3)nc2C)cs1,.,.,.,.,.,13%
COc1ccc(Br)cc1CNC(=O)Cn1ncn2nc(-c3cccs3)cc2c1=O,13µM*,12µM*,-22%,.,3%,-3%
Cc1ccnc(N/N=C/c2ccccc2)n1,-21%,12%,10%,-15,-29%,4%
COc1cc(OC)cc(C(=O)Nc2ccc(-c3nc4cc(C(C)C)ccc4o3)cc2)c1,21µM*,21µM*,-13%,.,-36%,2%[2.28 µM]
COc1ccc(-c2nnc(SC(C)C(=O)O)o2)cc1 (configuration not stated),.,.,-5%,.,-2%,3%
COc1cc(C(=O)N2CCN(c3ccc(C)cc3C)CC2)cc(OC)c1OC,3.7µM*,2.9µM*,-24%,95,-43%,0%
Cc1cc(Br)ccc1NC(=O)c1coc(=O)c2ccccc12,0%,-27%,0%,.,9%,2%
